Results: PubChem BioAssay AID881 (National Center for Advancing Translational Sciences (NCATS), 2007)
About 610 (0.55%) of roughly 110,000 compounds were called active. Not shown: some 3% with an inconclusive outcome. The call rests on the fitted dose curve; in most records, active means well fitted inhibition curve with a large enough effect; inconclusive means small, poorly fitted or top-dose-only effect; inactive means no such curve, though single readings can be large or run the other way. Only a selection was taken, and actives are over-represented in it overall.

Each compound was assayed against Polyunsaturated fatty acid lipoxygenase ALOX15B (Homo sapiens) (UniProt O15296) (assay: qHTS Assay for Inhibitors of 15-hLO-2 (15-human lipoxygenase 2)). Conditions: purified 15hLO-2, xylenol orange hydroperoxide absorbance; series mostly up to 57.1 µM; activity change, negative = inhibition: at the top concentration.
From the text: Assay Overview: NIH Molecular Libraries Screening Centers Network [MLSCN] NIH Chemical Genomics Center [NCGC] MLSCN Grant: MH081283-01A1 PI Name: Holman, T.R., University of California, Santa Cruz Human lipoxygenase 15hLO-2 is a member of the closely related lipoxygenase family of enzymes which catalyze the site-specific oxidation of arachidonic acid to various hormone precursor molecules and as such is a candidate for drug development in a variety of disease areas, such as cancer and inflammation. Inhibition of 15hLO-2 activity was screened by utilizing arachidonic acid as a substrate. The extent of hydroperoxide product formation was measured by a secondary chromogenic reaction in which xylenol orange (XO, Sigma-Aldrich, cat. number 39,818-7) reacts with the ferric ions produced from the reaction between the hydroperoxide and ferrous ions. The Fe(III)-XO complex is characterized with red-shifted absorbance at 560 nm. A purified preparation of human 15hLO-2 was supplied by Professor Ted Holman, University of California, Santa Cruz.
Assay Protocol: Buffer: 25 mM Hepes pH 7.5, 0.01% Triton X-100. Reagents/Controls: Buffer in columns 3 and 4 as negative control (no enzyme). Substrate solution: 45 uM arachidonic acid (Sigma-Aldrich, St. Louis, MO) final concentration dispensed throughout the plate. Enzyme: 50 nM 15hLO-2 final concentration in columns 1, 2, 5-48. Column 1 is neutral (100% activity). Column 2 contained pin-transferred titration of NDGA (nordihidroguaiaretic acid, Sigma-Aldrich, N 5023, top concentration 10 mM in DMSO, then 1:2 dilution in duplicate). (Dilution factor: 23 nL into 4 uL.) Chromogenic detection reagent (divalent iron/xylenol orange, Fe-XO): 200 uM xylenol orange plus 300 uM ferrous ammonium sulfate prepared freshly in 50 mM sulfuric acid. Assay Steps: Three uL of enzyme were dispensed to 1536-well Greiner black clear bottom plates. Compounds and controls (23 nL) were transferred via Kalypsys PinTool. The plates were incubated for 15 min at room temperature, and then 1 uL of substrate solution was added to start the reaction. After room temperature incubation for 90 minutes, 4 uL of Fe-XO solution was added to each well followed by a short spin (1000 rpm, 15 sec) and the plates were then incubated for 30 min. The absorbance at 405 and 573 nm were measured using ViewLux (Perkin-Elmer) High-throughput CCD imager and absorbance protocol settings. The 573-to-405 absorbance ratio was used to compute reaction progress.
Further: nearly all actives have a fitted effect of over 60% in size.
On the % scale 0 is the no-effect control and ±100 the full control effect; potency means the concentration at half of the fitted maximal effect.

Sequence of Polyunsaturated fatty acid lipoxygenase ALOX15B (Homo sapiens) (O15296 whole entry, looked up): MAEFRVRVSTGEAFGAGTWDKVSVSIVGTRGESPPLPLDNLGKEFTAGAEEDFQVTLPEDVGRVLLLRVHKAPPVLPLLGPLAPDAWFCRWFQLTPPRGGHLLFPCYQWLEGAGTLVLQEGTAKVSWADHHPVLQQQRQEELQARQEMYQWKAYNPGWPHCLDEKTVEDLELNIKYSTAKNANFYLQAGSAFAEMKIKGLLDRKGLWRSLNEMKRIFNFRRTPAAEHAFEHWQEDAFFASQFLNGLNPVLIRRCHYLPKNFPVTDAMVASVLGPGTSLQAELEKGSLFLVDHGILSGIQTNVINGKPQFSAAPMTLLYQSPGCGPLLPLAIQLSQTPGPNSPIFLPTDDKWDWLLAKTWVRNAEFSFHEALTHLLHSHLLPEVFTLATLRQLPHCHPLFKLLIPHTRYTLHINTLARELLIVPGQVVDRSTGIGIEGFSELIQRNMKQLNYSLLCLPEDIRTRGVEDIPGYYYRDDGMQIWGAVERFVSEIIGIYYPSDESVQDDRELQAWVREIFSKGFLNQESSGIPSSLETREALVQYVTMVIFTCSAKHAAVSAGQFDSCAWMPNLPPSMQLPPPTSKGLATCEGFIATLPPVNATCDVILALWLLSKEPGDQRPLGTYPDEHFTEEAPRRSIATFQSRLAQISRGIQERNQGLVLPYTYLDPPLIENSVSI

SMILES	activity change, negative = inhibition	Potency
COC(=O)CSc1nnc(-c2cccnc2)o1	3.28% (inactive)	
Cc1ccc(NC(=S)Nc2ncccc2C)c(C)c1		7.94 µM (active)
Cn1nc(-c2ccccc2)c(-c2nc(-c3ccc(Cl)cc3)no2)c1Cl	-4.91% (inactive)	
O=C(NCc1ccco1)c1ccc(Cn2c(=O)c3sccc3n(Cc3ccc(F)cc3)c2=O)cc1	-11.1% (inactive)	
Cc1ccccc1-c1ccc(C(=O)O)s1	-3.34% [at 0.0915 µM] (inactive)	
CCOC(=O)N1CCC(Nc2c(NCCCN3CCN(CC)CC3)c(=O)c2=O)CC1	2.51% (inactive)	
COc1ccc(-c2nnc(SC(C)C#N)o2)cc1 (stereo not given)	0.86% (inactive)	
CCCCNCc1ccc(SC)cc1	21.2% (inactive)	
Cc1cc(N/C=C\C(=O)c2ccc(Cl)c(Cl)c2)no1	-13.7% (inactive)	
C=CCN(N=Nc1cccc([N+](=O)[O-])c1)c1cccc([N+](=O)[O-])c1	-5.62% (inactive)	
CC1CCN(c2ccc(S(=O)(=O)Nc3cc(C(=O)O)cc(C(=O)O)c3)cc2[N+](=O)[O-])CC1	2.65% (inactive)	
O=[N+]([O-])c1cccc(-c2nnc3c4ccccc4c4ccccc4n23)c1	-21.4% (inactive)	
Cc1ccc2nc(CC(=O)c3ccc4ccccc4c3)c(=O)[nH]c2c1	-6.79% [at 11.4 µM] (inactive)	
Cc1nnc(SCC(=O)NC(=O)NC2CCCC2)n1N	2.83% (inactive)	
CNC(=O)c1nnc(Cc2ccc(Cl)cc2)o1	8.13% (inactive)	
COc1cccc(-c2cc(=O)c3cc(NC(=O)c4ccc(C)cc4)ccc3[nH]2)c1	-28.3% [at 0.0915 µM] (inactive)	
C(=N/N1CCN(c2ccccc2)CC1)/c1cccs1	-1.53% (inactive)	
COc1cc(OC)cc(C(=O)NC(=S)N2CCN(c3ccc(C(F)(F)F)cc3[N+](=O)[O-])CC2)c1	-13% (inactive)	
O=C1CCC[C@@H]2CC(N3CCCCC3)C[C@@H]3CCN1[C@H]23 (stereo not given in full)	-0.97% [at 0.0915 µM] (inactive)	
O=C(O)c1cc2ccccc2c(=O)s1	1.13% (inactive)	
Cc1ccc(NC2(C#N)C(=O)Nc3ccccc32)cc1 (stereo not given)	-9.55% (inactive)	
Oc1cc2c(cc1O)CN(C(=S)NCCc1ccc(Cl)cc1)CCC2		12.6 µM (active)
CCCCOC(=O)Nc1sc2nc(C)cc(C)c2c1-n1cccc1	-6.45% (inactive)	
Cc1cccc(-c2cc(=O)c3cc(C)ccc3o2)c1	-4.12% (inactive)	
CC(=O)N1CCN(c2ccc(NCc3ccc(C(C)C)cc3)cc2)CC1		12.6 µM (active)

SMILES	activity change, negative = inhibition	Potency
Cc1cnc(NC(=O)CSc2nnc(C)s2)s1	-2.24% (inactive)	
Cc1ccc(/C=N/NC(=O)Cn2nc(C)c(Br)c2C)o1	-9.43% (inactive)	
Cc1ccc(C(=O)OC2=CC(=O)CC(C)(C)C2)cc1	-18% [at 11.4 µM] (inactive)	
Cc1nnc(NC(=O)CSc2nc(C3CCCCC3)nc3ccccc23)s1	4.22% (inactive)	
Cc1ccc(F)c(NC(=O)CCc2ccccc2)c1	2.82% (inactive)	
C[C@@H]1C(c2ccc(F)cc2)=NN(c2ccc(Br)cc2)[C@H]1C(=O)N1CCOC1=O	-11.1% [at 0.0915 µM] (inactive)	
CC1=C(/C=C/C(C)=C/C=C/C(C)=C/C=C/C=C(C)/C=C/C=C(C)/C=C/C(=O)[C@]2(C)C[C@@H](O)CC2(C)C)C(C)(C)C[C@H](O)C1	24.6% [at 0.0915 µM] (inactive)	
NS(=O)(=O)c1ccc(CCNC(=O)Nc2ccc(Cl)cc2)cc1	-0.0198% (inactive)	
O=C(O)CSCc1ccc(C(=O)O)o1	2.71% (inactive)	
O=C1OCCN1C(=O)[C@H]1[C@H](c2ccc(Cl)cc2)C(c2cccc(Cl)c2)=NN1c1ccc(Br)cc1	4.34% [at 0.0915 µM] (inactive)	
C=CCNC(=S)NNc1ncnc2sc3c(c12)CC(C)(C)OC3	-29% (inactive)	
CC1CCc2c(c3ccccc3[nH]c2=O)O1 (stereo not given)	7.66% (inactive)	
CCN(CC)c1ccc(NC(=O)c2ccc(Cl)nc2)cc1	-20.5% (inactive)	
O=C(COc1ccc(Br)cc1F)NC1CCN(Cc2ccccc2)CC1	29.1% (inactive)	
CCCC1NC(=O)NC(C)=C1C(=O)OCC (stereo not given)	-5.77% (inactive)	
COc1cc(OC)c2c(c1)OC(=O)CC2c1cc(OC)c(OC)c(OC)c1 (stereo not given)	-2.71% [at 0.0915 µM] (inactive)	
O=C(O)CCC(=O)O	15.2% [at 0.0915 µM] (inactive)	
COc1ccc(Nc2ncnc3ccc(OC)cc23)cc1	12% [at 0.0915 µM] (inactive)	
COc1ccc(-c2cc3nc(C)c(CCC(=O)NC(C)CCc4ccco4)c(C)n3n2)c(OC)c1 (stereo not given)	13.3% (inactive)	
COc1ccc(C)cc1NC(=O)CCS(=O)(=O)c1cccc2nonc12	-1.24% (inactive)	
C=CC1(C)CC(=O)C2(O)C(C)(O1)C(OC(C)=O)C(O)C1C(C)(C)CCC(O)C12C (stereo not given)	1.16% [at 0.0915 µM] (inactive)	
CC(C)NS(=O)(=O)c1ccc(NC(=O)C2CCCCC2)cc1	-5.18% (inactive)	
CCc1c(C)[nH]c(=S)c(C#N)c1C		31.6 µM (active)
N#CC1=C(SCc2ccc(C#N)cc2)N=C(N)C(c2nc(-c3ccccc3)cs2)C12CCCCC2 (stereo not given)	-1.4% (inactive)	
Cc1ccc(CNC(=O)CCNS(=O)(=O)c2cccc3nonc23)cc1	-1.56% (inactive)	
